NPC1 promoter act = NPC1 promoter activation | Huh7 NPC1 promoter luciferase reporter, 24 h | Potency, µM (top dose mostly 9.22 µM), without a hit: top-dose activation, actives largely listed as activators | hit rate 2.4% among 320,000 | AID 485313; also: % of control where 0% means no effect; nearly all actives have a fitted effect of over 60% in size
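Quantitative HTS used a cell-based reporter: Huh7 cells stably bearing the NPC1 promoter upstream of luciferase were treated with compounds for 24 h, and promoter activation was read as luminescence.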
SMN2 splice enh = enhancers of SMN2 splice variant expression. HEK293 SMN2-luciferase splicing reporter, luminescence, 30-36 h. Potency, µM (top dose mostly 46.1 µM), inactives show at the highest dose activity change, positive = activation, actives largely listed as activators. hit rate 2.8% among 210,000. AID 1458; also: % of control where 0% means no effect; nearly all actives have a fitted effect of over 55% in size
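qHTS luciferase splicing reporter: luminescence rises when SMN2 exon 7 is included in transfected HEK293 cells. Compound exposure lasted 30-36 h at 37C, with 4.5 mM final sodium butyrate as control, followed by a ONE-Glo read.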
KinaseGlo FLuc = Kinase-Glo luciferase inhibition (counter-screen) | Q27757 | Kinase-Glo luciferase, ATP luminescence, 8 min | Potency, µM (doses to about 38.3 µM), without a hit: top-dose activity change, negative = inhibition, actives largely listed as inhibitors | hit rate 0.28% among 200,000 | AID 1379; also: % is scaled to controls: 0 for no effect and ±100 for the full control effect; nearly all actives have a fitted effect of over 60% in size
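Compound is pinned into ATP-containing buffer (10 uM ATP, imidazole pH 7.2, 7 mM MgCl2). Kinase-Glo luciferase reagent is then added. Light output is recorded following an 8-min room-temperature incubation.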
Rab9 prom act = activates the Rab9 promoter | Huh7 Rab9 promoter-luciferase reporter, luminescence, 24 h | Potency, µM (top dose mostly 9.22 µM), without a hit: at the highest dose activation, negative = inhibition, most hits filed as activators | hit rate 2.8% among 320,000; also: % of control where 0% means no effect; nearly all actives have a fitted effect of over 60% in size
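Huh7 reporter line, Rab9 promoter upstream of luciferase. Compound exposure 24 h at 37 °C in reduced-serum medium with 10% FBS. Read-out: luminescence.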
FLuc modulator = counter-screen for miR-21 project: firefly luciferase inhibitors or activators; AID 588342; hit rate 6.9% among 360,000; purified FLuc, Km substrates, luminescence inhibition; P08659; Potency, µM (series often up to 57.5 µM), without a hit: at the highest dose activity change, negative = inhibition, most hits filed as inhibitors;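 also: plate controls were vehicle for no effect and reference inhibitor for full effect; nearly all actives have a fitted effect of over 55% in size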
Target sequence (P08659 whole entry, looked up): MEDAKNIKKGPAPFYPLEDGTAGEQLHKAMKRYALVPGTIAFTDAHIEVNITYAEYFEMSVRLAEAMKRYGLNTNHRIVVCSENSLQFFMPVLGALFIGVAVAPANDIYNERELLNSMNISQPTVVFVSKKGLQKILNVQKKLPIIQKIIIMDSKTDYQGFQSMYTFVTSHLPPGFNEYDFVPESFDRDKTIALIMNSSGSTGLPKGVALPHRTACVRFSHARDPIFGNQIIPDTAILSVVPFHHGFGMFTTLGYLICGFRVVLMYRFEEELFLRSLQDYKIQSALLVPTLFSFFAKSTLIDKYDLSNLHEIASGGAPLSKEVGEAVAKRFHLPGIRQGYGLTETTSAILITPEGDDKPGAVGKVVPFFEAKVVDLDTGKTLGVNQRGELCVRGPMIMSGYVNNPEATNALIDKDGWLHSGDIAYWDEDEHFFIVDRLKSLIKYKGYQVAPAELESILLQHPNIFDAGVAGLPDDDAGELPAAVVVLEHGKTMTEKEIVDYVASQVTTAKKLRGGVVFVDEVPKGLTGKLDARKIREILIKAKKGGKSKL
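Purified P. pyralis luciferase, 10 nM final, with Km-level 10 uM D-luciferin and 10 uM ATP in 50 mM Tris acetate pH 7.5, 10 mM Mg acetate, 0.01% Tween-20, 0.05% BSA; 6-point qHTS titration about 60 µM downward; luminescence read.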
ELG1 genotox = inducers of genotoxicity in HEK293T ELG1-luciferase cells | HEK293T ELG1-luciferase reporter, luminescence, 16 h | Potency, µM (titrated, usually from 46 µM), without a hit: at the highest dose activity change, positive = activation, most hits filed as activators | hit rate 1.3% among 330,000 | AID 504466; also: % of control where 0% means no effect; nearly all actives have a fitted effect of over 60% in size
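ELG1-luciferase HEK293T cells, 2,000/well; compound pinned in; 16 hr, 37 °C, 5% CO2; ONE-Glo, 30 min RT; luminescence on CCD imager.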
* = called active by the depositor; ? = inconclusive; . = not tested or not shown; [ ] = dose if it differs, or a comment. In the library only some 7.4% were active in any assay of this set; here they are far more common. Calls follow the shape of the dose curve; as a rule, active = well fitted curve in the direction sought with a large enough effect; inconclusive = small, poorly fitted or top-dose-only effect, or another doubt; inactive = no such curve, though single readings can be large; an effect the other way counts as inactive or inconclusive. Potency is read from the fitted curve at half-maximal effect.

SMILES	NPC1 promoter act	SMN2 splice enh	KinaseGlo FLuc	Rab9 prom act	FLuc modulator	ELG1 genotox
CCn1c(C)cc(C(=O)COC(=O)c2cccnc2SC)c1C	.	.	.	.	.	2.31µM*
N#C/C(=C\c1cccs1)C(=O)Nc1ccccn1	2.24µM*	.	.	1.58µM*	3.38µM*	?
COc1ccc(-c2noc(CN(C(=O)C(C)(C)C)C(C)C)n2)cc1	18.1%	3.9%	-1.2%	25.9%	?	14.6µM*
O=C(NC1=NCCS1)c1sc2ccccc2c1Cl	1.26µM*	12.6µM*	-3.0%	1.12µM*	2.13µM*	2.91µM*
Fc1ccc2c(c1)C(c1ccncc1)=NNC(c1ccc(Br)cc1)=N2	-1.2%	-6.1%	-1.0%	3.5%	-0.1%	-3.6%
CC(C)c1ccc(NC(=O)CN2C(=O)c3cccc4cccc2c34)cc1	.	.	.	.	2.2%	.
O=C(Nc1ccc2c(c1)OCO2)c1c(Cl)nc2sccn12	?	?	-6.0%	3.16µM*	?	?
CC(=O)C1CCCN(C(=O)c2ccc3oc(CCc4ccccc4)nc3c2)C1 (configuration not stated)	?	.	.	2.51µM*	?	?
Brc1ccc(N=NNc2ccccc2)cc1	?	.	.	?	6.01µM*	?
CCC(=O)Nc1ccc(-c2nnc(SCc3ccc(C(=O)Nc4nccs4)cc3)n2CC)cc1	3.0%	-6.6%	-5.5%	.	10.7µM*	-1.6%
CCOCCCn1c(SCC(=O)Nc2ccccc2)nc2ccccc2c1=O	-3.2%	.	.	0.2%	-3.3%	-4.4%
Cc1ccccc1CN1C(=O)c2ccccc2Sc2ccc(C(=O)NC3CCCC3)cc21	.	.	.	.	3.7%	.
Cc1ccc2nc(-c3ccc(SCC(=O)Nc4nnc(C)s4)nc3)[nH]c2c1	2.51µM*	14.1µM*	-17.8%	2.82µM*	0.601µM*	?
Cc1cccc(Nc2nnc(SCC(=O)c3c(N)n(C4CC4)c(=O)[nH]c3=O)s2)c1	1.3%	.	.	-4.6%	?	0.7%
O=C(CSc1ccccn1)N1CCc2ccccc21	2.51µM*	11.2µM*	-29.0%	1.12µM*	10.7µM*	?
O=c1cc(-c2ccccc2Cl)oc2c(Br)ccc(O)c12	?	10µM*	-2.0%[39.9 µM]	3.55µM*	12µM*	?
O=[N+]([O-])c1ccc2nc(-c3ccc(Cl)cc3)[nH]c2c1	2µM*	3.16µM*	-4.4%	1.58µM*	3.01µM*	-1.4%
O=C(O)c1ccc(-c2ccc(-c3ccccc3)cc2)s1	3.98e-05µM*	.	.	0.001µM*	0.0757µM*	?
CN1CCN(Cc2nc(N)nc(Nc3ccc4c(c3)OCCO4)n2)CC1	3.55µM*	27.9%	-1.0%	3.98µM*	?	?
Cc1ccc(CN2C(=O)C3(c4ccccc42)N(c2cccc(C(F)(F)F)c2)C(=O)CS3(=O)=O)cc1 (configuration not stated)	.	.	.	.	2.3%	.
O=C(CCCCCn1c(=O)[nH]c2ccccc2c1=O)NCc1cccc(Cl)c1	.	.	.	.	1.7%	.
CCCCn1c(N)c(N(CCC(C)C)C(=O)CSc2nnc(Nc3ccccc3)s2)c(=O)[nH]c1=O	-0.2%	11.6%	-3.3%	1.5%	23.9µM*	7.0%
COc1cccc(-c2nnc3sc(-c4ccc(C)cc4)nn23)c1	-3.1%	-0.1%	0.3%	2.6%	-3.2%	-2.6%
COc1cccc(CNc2ccc(N3CCCCC3)cc2)c1OC	?	-4.9%	-3.1%	24.0%	?	-1.5%
Cc1ccc(Nc2nc(Cl)c(C=O)s2)cc1Cl	-7.1%	4.5%	-10.1%	-0.3%	21.3µM*	-2.3%
SMILES	NPC1 promoter act	SMN2 splice enh	KinaseGlo FLuc	Rab9 prom act	FLuc modulator	ELG1 genotox
Cc1ccc2nc(N/N=C\c3cccc(C)n3)cc(C)c2c1	.	-7.6%[9.22 µM]	-2.9%[7.66 µM]	.	.	.
CCOc1ccccc1NC(=O)Nc1nnc(N2CCCCCC2)s1	.	.	.	.	15.1µM*	.
CC(=O)c1ccc(NC(=O)c2noc(C(C)C)c2[N+](=O)[O-])cc1	14.3%	-7.6%	0.4%	17.8%	-13.6%	12.8%
O=C(/C=C/c1ccco1)NC(=S)Nc1cccc(C(=O)O)c1	3.98µM*	.	.	2.82µM*	10.7µM*	?
Nc1cccc(-c2cc3ccccc3oc2=O)c1	15.3%	21.7%	-2.9%	-1.2%	19µM*	?
O=C(c1ccco1)N1CCN(C(=O)c2cc(-c3ccccc3)nc3ccccc23)CC1	10.2%	7.7%	-4.5%	3.6%	6.75µM*	0.1%
COc1cc(/C=C2/C(=O)N(c3ccc(C(=O)O)cc3)N=C2C)cc(OC)c1O	-2.6%	.	.	0.3%	?	-0.4%
CCCCN(CC)C(=O)c1cc2c(=O)n3ccccc3nc2n1C	.	.	.	.	-6.3%	.
CC(C)c1ccc(CNc2ccc([N+](=O)[O-])cn2)cc1	?	15.8µM*	2.4%	?	9.53µM*	?
COc1ccc(C(=O)OCC(=O)NC2CC2)cc1[N+](=O)[O-]	-2.0%	5.62µM*	-3.9%	0.4%	7.8%	1.7%
Cc1ccccc1OCC(=O)Nc1nc2ccccc2[nH]1	?	17.8µM*	0.2%	2.24µM*	3.38µM*	24.0%
CC(C)Oc1ccc(/C=C/C(=O)NCC2COc3ccccc3O2)cc1 (configuration not stated)	2.9%	.	.	-4.7%	15.1µM*	-3.6%
CC1CCc2noc(NC(=O)c3ccccc3[N+](=O)[O-])c2C1 (configuration not stated)	.	-2.5%	.	.	-6.3%	.
CCOC(=O)c1ccc(-c2ccc(/C=C(\C#N)c3nc4ccc(C)cc4[nH]3)o2)cc1	.	-3.7%	.	.	-11.5%	.
OB(O)c1csc2ccccc12	.	-1.9%	-0.8%	.	.	.
COc1cc(Br)c(/C=C(\C#N)c2nc3ccccc3[nH]2)cc1OC	.	27.5%	.	.	8.49µM*	.
Cc1ccc(NC(=O)CCCSc2nc3ccccc3[nH]2)cc1	-1.3%	-20.0%	-1.2%	1.3%	?	-0.3%
CC(=O)c1ccc(NC(=O)CSc2nccn2Cc2ccc3c(c2)OCO3)cc1	.	.	.	.	-7.9%	.
CCOC(=O)c1cc(-c2ccc(OC)c(S(=O)(=O)NC3CCCCC3)c2)on1	.	.	.	.	0.3%	.
COc1ccc(C(=O)[C@H](Br)[C@H](Br)C(=O)O)cc1	.	-4.1%[9.22 µM]	-3.0%[7.66 µM]	.	.	.
CC(=O)c1cccc(NC(=O)c2cccc(S(=O)(=O)N(C)C)c2)c1	3.0%	14.8%	3.3%	-8.4%	-26.3%	3.4%
CCn1c(C)nc2cc(C(=O)N/N=C/c3ccc(O)c(O)c3O)ccc21	-1.6%	-18.2%	-4.3%	4.6%	13.5µM*	-17.1%
CCOC(=O)N1CCN(C(=O)c2noc3c2COc2ccccc2-3)CC1	?	.	.	?	13.5µM*	?
COc1ccc2c(c1)-c1nc(NC(=O)c3cccs3)sc1CC2	3.0%	3.5%	-1.8%	20.2%	19µM*	-0.9%

Bioassay records from PubChem.
